Calls of active or inactive are those of the source. Rule for the calls: active = hit-call score of the fitted dose curve at least 0.9, where 1 is the maximum; inactive = score below 0.9.

The experiment deals with Retinoic acid receptor alpha (Homo sapiens) (UniProt P10276). In words: ATG_DR5_RAR_CIS: Attagene CIS-FACTORIAL HepG2 Assay for human Retinoic Acid Receptor Alpha (RARE), DR5 submotif (AID 2282934).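 For AC50: reporter responds to endogenous RAR alpha beta and gamma in HepG2 not RARA alone.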 Particulars: HepG2 Attagene cis-factorial RARE DR5 reporter, mRNA; actives raise or lower the signal. The method, then: ATG_CIS is a cell-based, multiplexed-readout assay that uses HepG2, a human liver cell line, with measurements taken at 24 hours after chemical dosing in a 24-well plate.ATG_DR5_RAR_CIS is one of 52 assay component(s) measured or calculated from the ATG_CIS assay. It is designed to make measurements of mRNA induction, a form of inducible reporter, as detected with fluorescence intensity signals by Reverse transcription polymerase chain reaction (RT-PCR) and Capillary electrophoresis technology.Data from the assay component ATG_DR5_RAR_CIS was analyzed into 1 assay endpoint. This assay endpoint, ATG_DR5_CIS, was analyzed with bidirectional fitting relative to DMSO as the negative control and baseline of activity. Using a type of inducible reporter, measures of mRNA for gain or loss-of-signal activity can be used to understand the reporter gene at the transcription factor-level as they relate to the gene RARA and RARB and RARG. Furthermore, this assay endpoint can be referred to as a primary readout, because this assay has produced multiple assay endpoints where this one serves a reporter gene function. To generalize the intended target to other relatable targets, this assay endpoint is annotated to the nuclear receptor intended target family, where the subfamily is non-steroidal.
Sequence of Retinoic acid receptor alpha (Homo sapiens) (P10276 whole entry, looked up): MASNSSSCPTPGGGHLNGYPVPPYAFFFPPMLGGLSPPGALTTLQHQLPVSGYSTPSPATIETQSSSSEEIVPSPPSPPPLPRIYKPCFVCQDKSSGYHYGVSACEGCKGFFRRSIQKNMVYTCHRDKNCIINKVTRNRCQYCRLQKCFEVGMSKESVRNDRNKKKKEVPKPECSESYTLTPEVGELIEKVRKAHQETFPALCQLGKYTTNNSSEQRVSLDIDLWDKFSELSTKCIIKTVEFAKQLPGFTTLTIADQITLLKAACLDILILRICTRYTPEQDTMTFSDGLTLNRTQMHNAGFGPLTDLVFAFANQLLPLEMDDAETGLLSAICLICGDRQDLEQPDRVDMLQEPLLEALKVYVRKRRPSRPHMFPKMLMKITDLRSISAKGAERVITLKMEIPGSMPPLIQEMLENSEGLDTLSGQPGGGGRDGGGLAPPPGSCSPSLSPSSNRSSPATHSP
Human liver HepG2 cells are transiently transfected with multiple reporter transcription units (MRTUs) in 6-well plates using FuGene 6 reagent (Roche; 3 ml FuGene/1 mg DNA). The MRTU constructs are regulated by a cis-regulating element (promoter). […] A major difference between the CIS and TRANS system is that in CIS activities of endogenous TFs are measured, whereas the TRANS assay evaluates changes in activities of exogenous, chimeric NR-Gal4 proteins. […] At the end of 24 hour incubation, total RNA was isolated using TriZol reagent (Invitrogen). The isolated RNA is then reverse-transcribed using oligo(dT) primer and Mo-MLV reverse transcriptase (Invitrogen) with DNAse I (Ambion) treatment for 30 min. The one-tenth of the produced cDNA was amplified by PCR using Taq DNA polymerase (Invitrogen) and two reporter sequence-specific primers. The PCR products were fluorescently labeled by primer extension with 6-arboxyfluorescein (6-FAM) 5'-labeled reporter sequence-specific primer (2 min at 95 C, 20 s at 68 C and 10 min at 72 C) and these products were digested with 5U of HpaI (New England Biolabs) for 2h at 37 C. The fragments were purified using Qiaquick PCR columns (Qiagen), analyzed on an ABI 3130xL genetic analyzer (Applied Biosystems) with peak positions identified by using a set of X-rhodamine (ROX)-labeled MapMarker1000 molecular weight standards (BioVentures). The raw capillary electrophoresis data was processed using Attagraph software (Attagene).
Take `COc1cc(C)ccc1C(C)C`: the result was inactive. On the same count and under the same terms, in the case of `O=C1C=CC(=O)O1` it was “inactive”; in that of `O=CC1CC1`, “inactive”.

As for `CC1(C)S[C@@H]2[C@H](NC(=O)COc3ccccc3)C(=O)N2[C@H]1C(=O)O`, the compound was called inactive. The same measure, in the same setting: in the case of `CC(C)c1ccc(C=O)cc1` it was “inactive”; in that of `Cc1cc(C)c(C)c(C)c1`, “inactive”. Same read-out and setting: under `O=C(C=Cc1ccccc1)OCc1ccccc1` stands “inactive”; under `CC1(C)O[C@@H]2C[C@H]3[C@@H]4C[C@H](F)C5=CC(=O)CC[C@]5(C)[C@H]4[C@@H](O)C[C@]3(C)[C@]2(C(=O)CO)O1`, “inactive”. `CC/C=C\C/C=C\C/C=C\CCCCCCCC(=O)O`: the call was inactive.

Consider `CCO[Si](CCCN=C=O)(OCC)OCC`, for which the outcome was inactive. The same measure, in the same setting: in the case of `CC(=O)Oc1ccc(C(C)=O)cc1` it was “inactive”; in that of `CC(=O)CC(N)=O`, “inactive”; in that of `c1c[nH]cn1`, “inactive”. `CC(C)COC(=O)C=Cc1ccccc1`: the result was inactive. The same measure, in the same setting: in the case of `CN1C(=O)N(C)C(O)C1O` (stereo not given) it was “inactive”.

For the compound `CC1(C)[C@H]2CC[C@]1(C)C(=O)C2`, the call was inactive.

Turning to `CC(C)(C)C(=O)C=Cc1ccc(Cl)cc1`, the call was inactive. For `CCCCCCCCCCCCCCCCCC#N`, the outcome was inactive. On to `O=[N+]([O-])c1ccc(CO)cc1`, for which the compound was classed as inactive. On the same count and under the same terms, in the case of `CCCOC(=O)CCCCC(=O)OCCC` it was “inactive”.

Regarding `CC(=O)[C@@]1(O)CC[C@H]2[C@@H]3C[C@H](C)C4=CC(=O)C=C[C@]4(C)[C@@]3(F)[C@@H](O)C[C@@]21C`, the half-maximal activity concentration (AC50) was 100 µM (active). In the case of `O=[N+]([O-])C1(Br)COCOC1`, the compound was classed as inactive.

Regarding `[Cl][Bi]([Cl])([c]1ccccc1)([c]1ccccc1)[c]1ccccc1`, the result was inactive. Same read-out and setting: under `O=S(=O)(O)c1cc(S(=O)(=O)O)c2ccc3c(S(=O)(=O)O)cc(S(=O)(=O)O)c4ccc1c2c43` stands “inactive”; under `NNC(=O)c1cccc(C(=O)NN)c1`, “inactive”.

Consider `COc1ccc(-c2coc3cc(O)ccc3c2=O)cc1`, for which the result was inactive.

Turning to `CC(=O)C=CC1C(C)=CCC(C)C1(C)C` (stereo not given), the compound was called inactive.

`C=CCOCC(O)CCl` (stereo not given): the result was inactive. Same read-out and setting: in the case of `O=C1c2cccc(O)c2C(=O)c2c(O)cc(CO)cc21` it was “inactive”. Same read-out and setting: under `CCN(CC)c1ccc(C(=O)c2ccccc2C(=O)O)c(O)c1` stands “inactive”; under `CC(=O)OC1C2(C)CCC(C2)C1(C)C` (stereo not given), “inactive”; under `COC(=O)c1cc(Cl)ccc1[N+](=O)[O-]`, “inactive”. For the compound `CCCCCCCCCCCCCCCC(=O)OCC`, the compound was classed as inactive. Still for that read-out and setting: in the case of `CCCCCCOc1cc(C)c(O)c(C)c1C` it was “inactive”; in that of `C=C(C)C(=O)OCCO`, “inactive”. Still for that read-out and setting: in the case of `[Cl][Nd]([Cl])[Cl]` it was “inactive”. On the same count and under the same terms, in the case of `OC1CCCC1` it was “inactive”; in that of `NC(CO)(CO)CO`, “inactive”; in that of `C=COCCCC`, “inactive”.

On to `CC(=O)NS(=O)(=O)c1ccc(N)cc1`, for which the outcome was inactive.

Broadly, the AC50 is the concentration at which the activity in the assay is half-maximal.

The values above are taken from PubChem BioAssay (EPA / NIEHS).
